Source: PubChem (several laboratories)
In the library only some 28% were active in any assay of this set; here they are far more common.
CYP2C19 inhib: inhibitors of human CYP2C19. 96,000 tested, 21% active. CYP2C19 Supersomes, luciferin-H EGE luminescence, 30 min. P33261. inhibition, % at 5 µM;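 active means CYP2C19 inhibition above a set limit at 5 µM in the primary screen, cut at about 50% in these data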;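 further: plate controls were negative control wells for no effect and 2.5 mM tranylcypromine positive control for full effect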
D1 allo mod: allosteric modulators of human D1 dopamine receptor; P21728; HEK293 D1, CRE-luciferase, dopamine EC30 potentiation; actives deviate in either direction; B-score at 10 µM; 58,000 tested, 5.9% active;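 active means luminescence count or its row- and column-corrected plate score outside the 99.7% band of the plate's sample wells, on either side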
Target sequence (P21728 whole entry, looked up): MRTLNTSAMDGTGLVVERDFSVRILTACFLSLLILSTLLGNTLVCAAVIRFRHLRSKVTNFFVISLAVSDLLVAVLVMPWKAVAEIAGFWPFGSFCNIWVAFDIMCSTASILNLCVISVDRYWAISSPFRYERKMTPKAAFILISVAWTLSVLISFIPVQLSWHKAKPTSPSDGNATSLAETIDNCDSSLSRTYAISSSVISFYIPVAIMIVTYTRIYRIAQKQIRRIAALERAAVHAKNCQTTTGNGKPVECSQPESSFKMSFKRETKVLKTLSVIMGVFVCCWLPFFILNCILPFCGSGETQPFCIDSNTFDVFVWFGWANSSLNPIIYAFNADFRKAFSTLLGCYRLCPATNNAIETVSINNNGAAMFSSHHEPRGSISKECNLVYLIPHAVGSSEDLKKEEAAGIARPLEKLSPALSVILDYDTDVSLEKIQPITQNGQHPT
hDAT+cocaine: human DAT dopamine uptake with cocaine, either direction | Q01959 | LLC-PK1 hDAT cells, [14C]-dopamine uptake with cocaine IC80; actives deviate in either direction | B-score at 10 µM | 110,000 tested, 1.3% active | AID 449768;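 active means Z score or B-score, a plate-position-corrected score, falls beyond the plate's 99.7% confidence bounds, in either direction; inactive means both scores lie inside the 99.7% bounds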;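 further: scored against the spread of the other compound wells on the same plate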
CYP2C9 activ: increases human cytochrome P450 2C9 activity. recombinant CYP2C9, luciferin-H conversion, luminescence; hits give high values; factor 1 = untreated enzyme, 0 = blocked. activation factor at 5 µM. 96,000 tested, 1.4% active. AID 1024;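 active means activation factor of 2 or more for CYP2C9 at a 5 µM dose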;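 further: 0 = sulfaphenazole-blocked wells and 1 = vehicle-only wells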
CYP2C19 activ: activators of human cytochrome P450 2C19; recombinant CYP2C19, luciferin-H EGE luminescence; hits give high values; 0 = fully inhibited enzyme, 1 = untreated enzyme; activation factor at 5 µM; 96,000 tested, under 10 active;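 active means activation factor of at least 2 at 5 µM in the primary screen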;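 further: 0 = wells with 2.5 mM tranylcypromine and 1 = vehicle-only wells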
CYP2C9 inh: blocks human cytochrome P450 2C9; P11712; CYP2C9 Supersomes, luciferin-H conversion, luminescence; inhibition, % at 5 µM; 96,000 tested, 20% active;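 active means blocking of liver enzyme CYP2C9 beyond about 50% at 5 µM, limit read from the data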
* = called active by the depositor.

`CCOC(=O)N1CCN(c2c(N3CCOCC3)c(=O)c2=O)CC1` gave CYP2C19 inhib -1, D1 allo mod 0.066, hDAT+cocaine -0.63, CYP2C9 activ 0.9, CYP2C19 activ 1 and CYP2C9 inh 7.
COC(=O)c1ccc(OC)c(CSc2nnc(COc3cccc(C)c3)o2)c1 was read as CYP2C19 inhib 96*, D1 allo mod 0.13, hDAT+cocaine -0.76, CYP2C9 activ 0.1, CYP2C19 activ 0 and CYP2C9 inh 90*.
For O=C1c2ccccc2C(=O)N1CC1c2ccccc2CCN1S(=O)(=O)c1cnc[nH]1 (configuration not stated) the results were CYP2C19 inhib 78*, D1 allo mod -0.19, hDAT+cocaine 0.6, CYP2C9 activ 0, CYP2C19 activ 0.2 and CYP2C9 inh 97*.
For C[C@H](NC(=O)c1[nH]cnc1C(=O)Nc1ccc(CNC(=O)OC(C)(C)C)cc1)C(=O)OC(C)(C)C the results were hDAT+cocaine 0.48.
For Cc1ccccc1OCC(=O)Nn1c(COc2ccccc2)nc2ccccc2c1=O the results were CYP2C19 inhib 34, hDAT+cocaine 0.35, CYP2C9 activ 0, CYP2C19 activ 0.7 and CYP2C9 inh 100*.
`CC(C)(C)NS(=O)(=O)c1cnc(Cl)c(Cl)c1` gave CYP2C19 inhib 90*, hDAT+cocaine -0.48, CYP2C9 activ 1, CYP2C19 activ 0.1 and CYP2C9 inh -1.
COC(=O)c1ccc(-c2nc3cc(Cl)c(N)cc3s2)cc1 was read as CYP2C19 inhib 60*, hDAT+cocaine -0.66, CYP2C9 activ 0.9, CYP2C19 activ 0.4 and CYP2C9 inh 11.
Screening COc1ccc(NC(=O)CSc2ccc(C)cc2)cc1 returned hDAT+cocaine -0.037.
Screening CCCCCn1c(SCCN2CCOCC2)nc2c1c(=O)[nH]c(=O)n2C returned CYP2C19 inhib -4, hDAT+cocaine 0.75, CYP2C9 activ 0.7, CYP2C19 activ 1 and CYP2C9 inh 35.
Screening O=C(OCc1ccc2c(c1)OCO2)c1ccc(S(=O)(=O)N2CCCCC2)cc1 returned CYP2C19 inhib 10, D1 allo mod 0.61, hDAT+cocaine -1.3, CYP2C9 activ 0.8, CYP2C19 activ 0.9 and CYP2C9 inh 20.
For Cc1ccccc1NC(=S)NNC(=O)c1csc2c1CCC(C)C2 (configuration not stated) the results were CYP2C19 inhib 98*, hDAT+cocaine 0.22, CYP2C9 activ 0.3, CYP2C19 activ 0 and CYP2C9 inh 66*.
C[C@@H]1NC(=O)c2cc([N+](=O)[O-])cc(I)c2NCCCC[C@@H](C(N)=O)NC(=O)[C@H](CC(N)=O)NC1=O was read as hDAT+cocaine 0.8.
COc1ccc2noc3c2c1C(=O)c1ccccc1-3 was read as D1 allo mod 5*.
Screening O=C(NC1CCCCC1)C(c1ccc2ncccc2c1)N(Cc1ccc2c(c1)OCO2)C(=O)c1cccs1 (configuration not stated) returned CYP2C19 inhib 47, hDAT+cocaine 1.5, CYP2C9 activ 0.5, CYP2C19 activ 0.5 and CYP2C9 inh 54*.
Screening COC(=O)c1cc(-c2ccccc2)n(CCN)c1C returned hDAT+cocaine 0.075.
CC1(C)CC(=O)C2=C(C1)N(Cc1cccnc1)C(=O)C2(NC(=O)c1cccnc1)C(F)(F)F (configuration not stated) was read as CYP2C19 inhib 1, hDAT+cocaine -0.98, CYP2C9 activ 1, CYP2C19 activ 1 and CYP2C9 inh -4.
Screening CCCCOc1ccc(CNC(=O)NS(=O)(=O)c2ccc(OCC)cc2)cc1 returned CYP2C19 inhib 10, hDAT+cocaine -9.1*, CYP2C9 activ 0.1, CYP2C19 activ 0.9 and CYP2C9 inh 86*.
Cc1ccccc1NS(=O)(=O)c1cc(C(=O)NCCSC2CCCCC2)ccc1C was read as CYP2C19 inhib 42, hDAT+cocaine 0.12, CYP2C9 activ 0.4, CYP2C19 activ 0.6 and CYP2C9 inh 63*.
